Inconclusive results are not listed. Unmarked numbers belong to inactive results. Activity calls are given as the source filed them. The call rests on the fitted dose curve; in most records, active means well fitted cell-killing curve with a large enough effect in the repeat runs; inconclusive means weak or mixed curves, or effect the other way; inactive means flat fitted curve, though single readings scatter.
assay: cAMP Responsive Elements (CRE) small molecule antagonists, cell-based qHTS assay: qHTS cell viability counter screen (AID 2060913); conditions: CRE-bla HEK293T viability, CellTiter-Glo luminescence, 5 h; series mostly up to 92.4 µM; viability change, negative = cytotoxic: at the top concentration; further: nearly all actives have a fitted effect of over 40% in size
Method in brief: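 HEK293T CRE-bla, 2,000 cells/well, 18 h preincubation; cpd in DMSO + NKH477 0.25 uM final, 3 h 37 C/5% CO2; LiveBLAzer 2 h RT, then CellTiter-Glo 30 min RT, luminescence.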
On the % scale 0 is the no-effect control and ±100 the full control effect; potency means the concentration at half of the fitted maximal effect.

SMILES	Potency	viability change, negative = cytotoxic
CO/C=C(/C(=O)OC)c1ccccc1Oc1cc(Oc2ccccc2C#N)ncn1	65.2 µM (active)	
OC(Cn1cncn1)(c1ccc(F)cc1)c1ccccc1F (stereo not given)		-7.51%
Nc1ccc(Cc2ccc(N)c(Cl)c2)cc1Cl		12.2%
N#Cc1cccnc1	inactive	
CS(=O)(=O)c1ccc(C(=O)C2C(=O)CCCC2=O)c([N+](=O)[O-])c1		2.04%
CC(C)Br		-7.96%
COc1ccc(OC)c(C=O)c1		12%
O=S1OCC2C(CO1)C1(Cl)C(Cl)=C(Cl)C2(Cl)C1(Cl)Cl (stereo not given)	61.1 µM (active)	
Cc1cc(Cl)ccc1O	inactive	
Nc1ccccc1	inactive	
CC(=O)[O-].CC(=O)[O-].[Co+2]		9%
C#CC(C)(C)NC(=O)c1cc(Cl)cc(Cl)c1	inactive	
CCOP(=O)(N=C1SCCS1)OCC		4.74%
CC(C)Oc1cccc(NC(=O)c2ccccc2C(F)(F)F)c1		0.493%
N#Cc1nn(-c2c(Cl)cc(C(F)(F)F)cc2Cl)c(N)c1S(=O)C(F)(F)F (stereo not given)		-16.1% [at 42.5 µM]
OC(c1ccc(Cl)cc1)(c1ccc(Cl)cc1)c1cccnc1		-11%
Cc1ccc(S(=O)(=O)N[C@@H](CCCCN)C(=O)CCl)cc1		13% [at 42.5 µM]
Fc1ccc(Oc2ccnc3cc(Cl)cc(Cl)c23)cc1		-5.16%
c1ccc2c(c1)Oc1ccccc1O2	inactive	
C[C@H](N)C(=O)c1ccccc1		-5%

SMILES	Potency	viability change, negative = cytotoxic
CCN1CCC2(CC1)COc1cc3c(cc12)N(C(=O)c1ccc(-c2ccc(-c4nnc(C)o4)cc2C)cc1)CC3	56.4 µM (active)	
O=C(N[C@@H]1N=C(c2ccccc2F)c2cccc3c2N(CC3)C1=O)c1cc2ccccc2[nH]1		-1.16% [at 42.5 µM]
CC(C)[C@H](C(=O)O[C@H](C#N)c1cccc(Oc2ccccc2)c1)c1ccc(Cl)cc1		-14.6%
CC(C)CON=O	inactive	
C[C@]12CC[C@@H]3c4ccc(OC(=O)N(CCCl)CCCl)cc4CC[C@H]3[C@@H]1CC[C@@H]2O		-0.486% [at 42.5 µM]
CCC[CH2][Sn]([CH2]CCC)([CH2]CCC)[CH2]CCC		-26%
COC(=O)C(Br)CBr (stereo not given)		-3.12%
CC(C)(c1cc(Cl)c(O)c(Cl)c1)c1cc(Cl)c(O)c(Cl)c1	inactive	
CC(O)CCO (stereo not given)	inactive	
C[C@@H]1CN(C2CCC(C#N)(c3ccc(F)cc3)CC2)CC[C@]1(C(=O)O)c1ccccc1 (stereo not given in full)		-0.932% [at 42.5 µM]
Nc1ccc(Cl)cc1	inactive	
Cc1cccc(C)c1NC1=NCCCS1		-1.78% [at 42.5 µM]
CC(C)(c1ccccc1)c1ccc(O)cc1		-28%
O=C(O)c1cc(Cl)ccc1Cl		6.42%
CCC(C(N)=O)N1CCCC1=O (stereo not given)		7.41% [at 42.5 µM]
Nc1n[nH]c(N)n1		2.01%
CNNC		-6.6%
C=CC(=O)OC(C)(C)C		-3%
Nc1ccc(-c2ccc(N)c(N)c2)cc1N	inactive	
COc1nn(CSP(=S)(OC)OC)c(=O)s1		-10.4%

From PubChem BioAssay (Tox21)
